# Compound activity (PubChem)
# E coli growth-1 = E. coli growth inhibition, primary screen, OD600. Escherichia coli growth, 23 h; hits give low values. OD600 absorbance (no concentration beside the values). 0.21% of 330,000 active;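 active = OD600 absorbance below the run mean of sample wells minus 3.6 SD, in any replicate, cut at about 0.56 in these data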
# PfHsp90 set2 = growth inhibition of PfHsp90-expressing yeast, primary screen, antimalarial PfHsp90 inhibitor project, S. cerevisiae, BacTiter-Glo luminescence, single point, set 2 | BacTiter-Glo ATP, 48 h; yeast lacking PDR1 and PDR3 efflux regulators | inhibition, % at 9.4 µM | 0.32% of 310,000 active;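 active = every replicate shows inhibition above about 80%, whatever the replicate mean, limit read from the data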;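 also: 0% = DMSO neutral controls and 100% = 20 µM radicicol positive controls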
# AddAB inh = growth inhibition of E. coli expressing H. pylori AddAB, primary screen, AddAB inhibitor project, absorbance; inhibition, % at 11.9 µM; 0.29% of 330,000 active; AID 435030, 2010; in the data active = inhibition above about 12%;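 also: 0% = vehicle wells of infected cells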
# phage Ecoli inh = growth loss of phage-infected E. coli, primary screen, RecBCD inhibitor project, absorbance, with phage, HTS | inhibition, % at 11.9 µM | 0.26% of 360,000 active; in the data active = inhibition above about 11%
# E coli growth-2 = E. coli V3065 growth inhibition, primary screen, counter-screen for AddAB inhibitor project, absorbance, OD600; 18 h; inhibition, % at 11.9 µM; 0.27% of 330,000 active; AID 449728, 2010;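 active = inhibition above the campaign's mean inhibition across all tested compounds plus 3 SD, cut at about 9.9% in these data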;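 also: uninfected addAB+ strain grown without phage in ampicillin broth; 0% = DMSO wells and 100% = ciprofloxacin 0.95 µg/ml wells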
# Tat transport = E. coli Tat export inhibitors, primary screen, MC4100, TorA-mCherry reporter, fluorescence, single point; inhibition, % at 10 µM; 0.036% of 340,000 active; AID 488895, 2010;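 active = mean replicate inhibition at least 50% and at least half of replicates individually reaching 50%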;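 also: exported cargo escapes ClpAP degradation while cytoplasmic cargo is degraded and loses fluorescence; 0% = median of neutral control wells and 100% = median of NaSCN control wells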
# RecBCD conf = growth loss of phage-infected RecBCD+ E. coli, confirmation, RecBCD inhibitor project, absorbance, E. coli V66, T4 gene 2 phage; shares compounds with phage Ecoli inh; E. coli V66 + T4 2- phage, growth OD; inhibition, % at 11.9 µM; 45% of 890 active;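 active = mean inhibition over triplicates exceeding the hit threshold derived in the original primary screen, cut at about 11% in these data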
# Ecoli viability = E. coli viability inhibition, counter-screen for RecBCD inhibitor project, absorbance, high throughput. shares compounds with phage Ecoli inh. 29% of 890 active. inhibition, % at 11.9 µM. absorbance (OD) growth; in the data active = inhibition above about 20%;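 also: E. coli strain V66 grown with compound alone and no phage infection; 0% = bacteria with DMSO vehicle only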
# AddAB counter = growth loss of phage-infected AddAB-carrying E. coli, confirmation, counter-screen for RecBCD inhibitor project, absorbance, E. coli V3065, T4 phage; shares compounds with phage Ecoli inh; E. coli expressing H. pylori AddAB + T4 phage, OD growth; gene 2 mutant T4, recBCD-deleted host; inhibition, % at 11.9 µM; 45% of 890 active;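 active = mean inhibition above the solvent-only control wells' mean plus 3 SD, cut at about 22% in these data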;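 also: higher means less bacterial growth from phage killing when AddAB is blocked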
# * = called active by the depositor; u = inconclusive; x = no result shown. Only some compounds are listed: those with a hit (about 0.69% of all), similar ones and a draw of the others.
SMILES,E coli growth-1,PfHsp90 set2,AddAB inh,phage Ecoli inh,E coli growth-2,Tat transport,RecBCD conf,Ecoli viability,AddAB counter
O=C(NNC(=O)c1cc(F)c(F)cc1Cl)c1ccc(NS(=O)(=O)c2cccs2)cc1,0.65,-7,-1,1,1,5,x,x,x
CC(=O)NC(c1ccc(Cl)cc1)c1ccc2cccnc2c1O (configuration not stated),0.53,114*,x,20*,x,-10,12*,16,18
O=C1c2ccccc2NC(c2ccc(Cl)cc2Cl)N1O (configuration not stated),0.74,-5,6,12*,6,u,5,6,11
COc1cccc(N=Nc2ccc3cccnc3c2O)c1,0.71,104*,7,14*,15*,-5,6,10,6
CC(=O)NC(c1ccco1)c1ccc2cccnc2c1O (configuration not stated),x,4,4,x,-1,7,x,x,x
Oc1cccnc1SCc1ccccc1,0.7,2,2,2,-1,4,x,x,x
COC(=O)C1=C(C)N(Cc2ccccc2C(F)(F)F)C(=NCc2ccccc2)NC1c1ccc(C(F)(F)F)cc1 (configuration not stated),x,x,x,13*,x,x,1,2,8
NCC[C@H](O)C(=O)N[C@@H]1C[C@H](N)[C@@H](O[C@H]2O[C@H](CN)[C@@H](O)[C@H](O)[C@H]2O)[C@H](O)[C@H]1O[C@H]1O[C@H](CO)[C@@H](O)[C@H](N)[C@H]1O,x,11,x,100*,x,126*,100*,100*,101*
NC(=S)NN=Cc1nccc2ccccc12,0.46*,-2,x,21*,x,-11,29*,39*,32*
O=C(CSc1ccc(-c2ccccn2)nn1)Nc1cccc(F)c1,0.62,-52,10,12*,11*,11,4,3,6
CCN1C(=O)C2C(c3ccc(OC)cc3)N3C(=O)CN(CCOC)C(=O)[C@@]3(Cc3ccccc3)C2C1=O (some centres not stated),0.71,x,x,x,x,x,x,x,x
COc1ccc(NC(=O)Cc2ccccc2)cn1,0.7,16,0,2,3,-11,x,x,x
FC(F)(F)c1ccc(NC(=S)NC2CCCCC2)cc1,0.64,-4,10,15*,9,0,7,8,9
CCOC(=O)CCC(=O)O[C@H]1[C@H](O[C@@H]2[C@@H](C)[C@H](O[C@H]3C[C@@](C)(OC)[C@@H](O)[C@H](C)O3)[C@@H](C)C(=O)O[C@H](CC)[C@@](C)(O)[C@H](O)[C@@H](C)C(=O)[C@H](C)C[C@@]2(C)O)O[C@H](C)C[C@@H]1N(C)C,x,-9,25*,26*,22*,19,14*,15,9
FC(F)(F)c1cccc(NC(=S)NCC2COc3ccccc3O2)c1 (configuration not stated),0.62,5,5,12*,5,-7,7,8,7
CCC(C)NC(=O)C1c2ccccc2C(=O)N1Cc1cc(OC)ccc1OC (configuration not stated),0.72,14,0,14*,1,3,1,1,3
O=Cc1cccnc1SCc1ccccc1,0.7,-7,1,99*,-1,-1,-6,-6,0
Nc1ccc2oc(-c3cccc(Br)c3)nc2c1,0.69,-16,-1,x,-1,-2,x,x,x
CC(=O)NC(c1ccc(N(C)C)cc1)c1cc(Cl)c2cccnc2c1O (configuration not stated),x,x,x,19*,x,x,7,9,22*
Cc1cc(-c2ccccc2)n(-c2cc(N/N=C/c3ccccc3O)ncn2)n1,x,-5,9,16*,5,-4,6,7,4
CCN(CC)c1ccc(C(=C2C=CC(=[N+](CC)CC)C=C2)c2ccccc2)cc1,x,147*,x,79*,x,64*,73*,80*,83*
O=C(Nc1ccccc1)C1=CC(c2ccc3c(c2)OCO3)CC(OCCCCO)O1 (configuration not stated),0.69,x,x,x,x,x,x,x,x
O=C1c2cc(Cl)ccc2-c2c(O)cc(Cl)cc21,0.57,97*,x,13*,x,2,10,12,6
COc1ccc(NC(=O)CSc2ccc(-c3cccnc3)nn2)cc1,0.64,6,5,4,0,1,x,x,x
FC(F)(F)c1cccc(NC(=S)NC2CCCC2)c1,0.62,-19,6,8,3,1,x,x,x
SMILES,E coli growth-1,PfHsp90 set2,AddAB inh,phage Ecoli inh,E coli growth-2,Tat transport,RecBCD conf,Ecoli viability,AddAB counter
Oc1c(I)cc(Cl)c2cccnc12,0.12*,111*,31*,32*,44*,-14,43*,49*,40*
C=CCN=c1scc(-c2ccco2)n1/N=C/c1ccc(O)c(O)c1O,x,15,6,11*,7,11,6,7,3
CCCCC(=O)NC(c1ccc(Cl)cc1Cl)c1ccc2cccnc2c1O (configuration not stated),x,-78,x,19*,x,4,13*,14,31*
CC(C)=CCc1c(O)ccc2c1OC(c1ccc(O)c(O)c1)CC2=O (configuration not stated),0.69,-3,6,5,0,-2,x,x,x
NC(=NOC(=O)c1ccccc1Cl)c1ncc([N+](=O)[O-])s1,0.6,x,x,x,x,x,x,x,x
COc1ccc(C=NNC(=O)c2ccc(Cl)cc2)cc1Cn1cc(Cl)cn1,0.66,x,x,x,x,x,x,x,x
O=C(/C=C/c1ccccc1)c1cc(Br)ccc(=O)c1O,0.71,82*,9,27*,10*,-10,16*,22*,6
CC(=NNC(=O)c1nnn(-c2nonc2N)c1-c1ccc2c(c1)OCO2)c1ccccc1,0.65,x,x,x,x,x,x,x,x
Nc1nc(N)c2cc(CNc3ccc(Cl)c(Cl)c3)ccc2n1,x,x,x,58*,x,x,41*,36*,73*
O=C(N/N=C/c1cc2c3c(c1O)CCCN3CCC2)c1ccccc1O,x,107*,x,25*,x,-6,10,14,14
Cc1cc(NC(=O)Cn2c(C)nc3ccccc3c2=O)ccc1Br,0.76,10,20*,13*,19*,4,12*,17,17
Cc1nn(Cc2ccc(Cl)cc2)c(Cl)c1C=NNC(=O)c1cccnc1,0.7,x,x,x,x,x,x,x,x
O=S(=O)(Nc1cccc(-c2nc3cccnc3s2)c1)c1ccc2c(c1)OCCO2,0.78,-23,-1,1,-1,7,x,x,x
Cc1ccc(C)c(NS(=O)(=O)c2c(C)nc3sccn3c2=O)c1,0.7,10,-2,99*,0,-10,-2,-2,-2
COc1cc(C=NO)nc(-c2ccccn2)c1,x,98*,x,39*,x,-22,32*,41*,33*
